Values joined by “and” are separate entries in the source; they are usually repeats but may differ in a detail not shown here. Identical values can stand only once. Records with an inconclusive call do not appear. More than one record can exist for a structure, and the calls need not agree. Active and inactive are the calls of the source. The calls were made as follows, unless noted: active = hit-call score of the fitted dose curve at least 0.9, where 1 is the maximum; inactive = score below 0.9.
Tests used:
[1] = read-out: CD69, CD69 (gene 969); test: BSK_LPS_CD69: BioMAP Diversity Plus: LPS Assay for CD69 Biomarker Activity (AID 2284303); conditions: primary human HUVEC with PBMC
Method in brief: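 CD69 surface levels were read by ELISA after 24 h chemical treatment of an LPS-stimulated HUVEC plus PBMC co-culture; positive-direction fit against DMSO vehicle.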

[2] = IUF_NPC2a_radial_glia_migration_72hr: Leibniz Research Institute for Environmental Medicine (IUF) 72-hour Neural Progenitor Cell Migration Assay for Radial Glia Migration (NPC2a) (AID 2284299)
Experimental: IUF_NPC2-5 is a cell-based, multiplexed assay that uses hNPC, a human primary neural progenitor cells, with measurements taken at 72 or 120 hours after chemical dosing in a 96-well plate. Human neural progenitor cells (hNPC) are generated from human fetal brain cortex at gestational week (GW) 16-19. In the neural progenitor cell migration and differentiation assay (NPC2-5), hNPCs grown as spheres are plated on an extracellular matrix and migrate and differentiate out of the sphere core. The processes radial glia migration, neuronal and oligodendrocyte migration as well as neuronal differentiation, neuronal morphology and oligodendrocyte differentiation are studied using automated phase contrast imaging and automated fluorescence imaging in combination with high content image analysis. In parallel, the cell viability is assessed using an alamar blue viability assay and the cytotoxicity using a lactate dehydrogenase dependent membrane integrity assay.IUF_NPC2a_radial glia_migration_72hr is one of 12 assay components measured from the IUF_NPC2-5 assay. The migration distance of radial glia at 72 hr is assessed in um from the edge of the sphere core to the edge of the migration area based on brightfield images of each well. […] Images are exported and the migration distance is measured manually in four directions using ImageJ. The mean of four measures per well is used as raw data input.Data from the IUF_NPC2a_radial_glia_migration_72hr component was analyzed at the endpoint IUF_NPC2a_radial_glia_migration_72hr in the positive analysis fitting direction relative to DMSO as the negative control and baseline of activity. […]
Culture protocol: After the cell expansion period the cells are cultured for up to four weeks in which they are passaged every week as described in 3.6. […] Therefore, half of the test condition solution (e.g. solvent control or compound dilution) is replaced by freshly prepared test condition solution.Test Method: Migration distance and cytotoxicity is determined after 72 hours based on brightfield images of each well. […]

[3] = IUF_NPC2b_neuronal_migration_120hr: Leibniz Research Institute for Environmental Medicine (IUF) 120-hour Neural Progenitor Cell Migration Assay for Neuron Migration (NPC2b) (AID 2284300)
Method in brief: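 Read-out is mean distance from sphere edge to each TUBB3-positive neuron at 120 h, expressed relative to radial glia migration distance and to DMSO baseline. Single 0.3 mm human NPC spheres differentiated on laminin under continuous compound exposure.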

[4] = IUF_NPC3_neuronal_differentiation_120hr: Leibniz Research Institute for Environmental Medicine (IUF) 120-hour Neuronal Differentiation Assay (NPC3) (AID 2284301)
Method in brief: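 hNPC spheres, PDL/laminin, DMEM/F12 3:1 + 1% N2, 37C, 5% CO2; 7 concentrations + solvent control, 5 d exposure, half-change day 3. Fix 120 h; TUBB3/Hoechst ICC, CNN neuron calling; % neurons vs nuclei, DMSO-normalized.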

[5] = IUF_NPC4_neurite_length_120hr: Leibniz Research Institute for Environmental Medicine (IUF) 120-hour Neuronal Morphology Assay for Neurite Length (NPC4) (AID 2284302)
Method in brief: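 hNPC spheres (0.3 mm, fetal brain GW 16-19) on PDL/laminin, DMEM:F12 3:1 + 1% N2, 37C 5% CO2; 7 concs + solvent control, day 0-5, half medium change d3; fix 120 h, TUBB3 ICC, mean neurite length um vs DMSO.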

[6] = IUF_NPC5_oligodendrocyte_differentiation_120hr: Leibniz Research Institute for Environmental Medicine (IUF) 120-hour Oligodendrocyte Differentiation Assay (NPC5) (AID 2284304; active = hit-call score of the fitted dose curve at least 0.9, where 1 is the maximum;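 also: share of O4-positive cells among Hoechst nuclei found by CNN image analysis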)
Method in brief: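 Oligodendrocyte differentiation was scored after 120 h as the O4-positive share of Hoechst-stained nuclei across the neurosphere migration area, using a trained convolutional neural network on high-content fluorescence images. Human fetal neural progenitor spheres were dosed from day 0, normalised to DMSO.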

[7] = IUF_NPC4_neurite_area_120hr: Leibniz Research Institute for Environmental Medicine (IUF) 120-hour Neuronal Morphology Assay for Neurite Area (NPC4) (AID 2284305; active = hit-call score of the fitted dose curve at least 0.9, where 1 is the maximum)
Method in brief: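 hNPC spheres on PDL/laminin, N2 medium, 37C/5% CO2; dosed day 0, half-medium refresh day 3; fixed 120 h; TUBB3/Hoechst ICC, high-content imaging; neurite area = mean pixels per neuron (nuclei excluded); DMSO baseline, max 0.1%.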

[8] = IUF_NPC2-5_cytotoxicity_72hr: Cytotoxicity Assessment at 72 hours in the Leibniz Research Institute for Environmental Medicine (IUF) Neural Progenitor Cell Migration and Differentiation Assay for Cytotoxicity (NPC2-5) (AID 2284306; active = hit-call score of the fitted dose curve at least 0.9, where 1 is the maximum;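 also: LDH release into supernatant measured by resorufin fluorescence marking membrane damage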)
Method in brief: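 hNPC spheres (0.3 mm), PDL/laminin, DMEM/F12 3:1 + 1% N2; cpd from d0, 7 concs + SC, DMSO max 0.1%; half-medium refresh d3. Readout: supernatant LDH via resorufin fluorescence (RFU), 72 h; gain-of-signal fit.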

[9] = IUF_NPC2-5_cytotoxicity_120hr: Cytotoxicity Assessment at 120 hours in the Leibniz Research Institute for Environmental Medicine (IUF) Neural Progenitor Cell Migration and Differentiation Assay (NPC2-5) (AID 2284307; active = hit-call score of the fitted dose curve at least 0.9, where 1 is the maximum)
Method in brief: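 Sphere plating starts differentiation and exposure together at day 0. Compound solution is half-replaced on day 3. At 120 h, medium supernatant is taken for an LDH membrane-integrity read based on resazurin reduction to resorufin fluorescence.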

[10] = IUF_NPC2-5_cell_number_120hr: Cell Number Assessment at 120 hours in the Leibniz Research Institute for Environmental Medicine (IUF) Neural Progenitor Cell Migration and Differentiation Assay (NPC2-5) (AID 2284308);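 also: count of Hoechst-stained nuclei in migration zone around plated human neural progenitor spheres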
Method in brief: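 hNPC spheres, one per well, PDL/laminin, N2 medium, 37C, 5% CO2. Dosing day 0 → half-medium change with fresh compound day 3 → fix 120 h. Readout: Hoechst+ nuclei count, migration area; 7 concentrations plus solvent control.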

Measured: AC50

C=C(C)C(=O)OCCC(F)(F)C(F)(F)C(F)(F)C(F)(F)C(F)(F)C(F)(F)F
inactive: [1]

CC1=C(/C=C/C(C)=C/C=C/C(C)=C/C(=O)O)C(C)(C)CCC1
inactive: [2] | [3] | [4] | [5] | [6] | [7] | [8] | [9] | [10]

FC(F)(I)C(F)(F)C(F)(F)C(F)(F)C(F)(F)C(F)(F)I
inactive: [1]
active: [1] 4.49 µM and 40.5 µM and 53.2 µM

OCCC(F)(F)C(F)(F)C(F)(F)C(F)(F)C(F)(F)C(F)(F)C(F)(F)C(F)(F)F
active: [1] 30 µM and 2.1 µM

CC#C[C@]1(O)CC[C@H]2[C@@H]3CCC4=CC(=O)CCC4=C3[C@@H](c3ccc(N(C)C)cc3)C[C@@]21C
inactive: [2] | [3] | [4] | [5] | [6] | [7] | [8] | [9] | [10]

CN1CCC[C@H]1c1cccnc1
inactive: [2] | [3] | [4] | [5] | [6] | [7] | [8] | [9] | [10]

NCC(F)(F)C(F)(F)C(F)(F)C(F)(F)C(F)(F)C(F)(F)C(F)(F)F
inactive: [1]

C[C@@H]1C[C@H]2[C@@H]3CCC4=CC(=O)C=C[C@]4(C)[C@@]3(F)[C@@H](O)C[C@]2(C)[C@@]1(O)C(=O)COP(=O)(O)O
inactive: [1]

OCCC(F)(F)C(F)(F)C(F)(F)C(F)(F)C(F)(F)C(F)(F)F
inactive: [1]
